# From PubChem BioAssay (EPA / NIEHS)
# Calls of active or inactive are those of the source. How the source made its calls: active means hit-call score of the fitted dose curve at least 0.9, where 1 is the maximum; inactive means score below 0.9.
# Read-out: Transforming growth factor beta 1 (TGFb1), TGFB1 (gene 7040)
# Assay: BSK_KF3CT_TGFb1: BioMAP Diversity Plus: KF3CT Assay for Transforming growth factor beta 1 (TGFb1) Biomarker Activity (AID 2283072)
# Conditions: primary human keratinocytes with fibroblasts; actives raise or lower the signal
# Experimental: BSK_KF3CT is a cell-based, multiplexed-readout assay that uses keratinocytes and foreskin fibroblasts, a human skin primary cell co-culture, with measurements taken at 24 hours after chemical dosing in a 96-well plate.BSK_KF3CT_TGFb1 is an assay component measured in the BSK_KF3CT assay. It measures TGF-b1 antibody related to regulation of gene expression using ELISA technology.Data from the assay component BSK_KF3CT_TGFb1 was analyzed into 1 assay endpoint. This assay endpoint, BSK_KF3CT_TGFb1, was analyzed with bidirectional fitting relative to DMSO as the negative control and baseline of activity. Using a type of binding reporter, gain or loss-of-signal activity can be used to understand changes in the signaling as they relate to the gene TGFB1. Furthermore, this assay endpoint can be referred to as a primary readout, because this assay has produced multiple assay endpoints where this one serves a signaling function. To generalize the intended target to other relatable targets, this assay endpoint is annotated to the growth factor intended target family, where the subfamily is transforming growth factor beta.
# The levels of cell surface (or secreted, indicated by the prefix "s") biomarker endpoints were measured by ELISA. Overt cytotoxicity to cells in confluent adherent cultures (all systems other than the BT system) was assessed by measuring total protein levels using sulforhodamine B (SRB) staining in parallel cultures at the time of biomarker measurements, indicated as SRB endpoints. For proliferation assays for adherent cell types, individual cell types are cultured at sub-confluence and relative cell numbers quantified by SRB staining at time points optimized for each system (48 h: 3C and CASM3C systems; 72 h: BT and HDF3CGF systems; 96 h: SAg system). SRB was performed by staining cells with 0.1% SRB after fixation with 10% TCA and reading wells at 560 nm.Viability and proliferation of PBMC (T cells) was quantified by Alamar Blue reduction for the SAg and BT systems. For PBMC viability (referred to as PBMC Cytotoxicity within the assay endpoint names), cells were plated (75,000/well in a 96-well plate) and then chemical samples added for 1 h before addition of activators, SEB and TSST-1 (20 ng/mL final concentration each). Cells were incubated for 90 h. Then, Alamar Blue (20 uL/well) (Invitrogen, Cat DAL1100) was added for 6 h, and the plates were read with a fluorescence microplate reader at 546/580 nm (excitation/emission). For PBMC proliferation, cells were plated and activated as above but incubated for only 16 h prior to addition of Alamar Blue. Plates were read after 6 h.
SMILES,outcome,AC50
CCOc1nc(F)cc2nc(S(=O)(=O)Nc3c(Cl)cccc3C(=O)OC)nn12,inactive,–
c1ccc2c(c1)ccc1ncccc12,inactive,–
CCCCC(CC)COC(=O)c1ccccc1O (stereo unspecified),inactive,–
c1ccc2c(c1)ccc1cc3c(ccc4ccccc43)cc12,inactive,–
C=CCOc1c(Br)cc(Br)cc1Br,–,9.26 µM (active)
CCCCNc1ccc(NCCCC)c2c1C(=O)c1ccccc1C2=O,inactive,–
C=CC=CC=CCCCCC,inactive,–
C/C=C\C/C=C/CCCCCCCCOC(C)=O,–,10.8 µM (active)
CCO[Si](CCCN=C=O)(OCC)OCC,inactive,–
COCc1c(C(C)C)nc(C(C)C)c(/C=C/[C@@H](O)C[C@@H](O)CC(=O)O)c1-c1ccc(F)cc1,inactive,–
COc1ccc2nc(N)sc2c1,inactive,–
N#[N+]c1ccc2c(S(=O)(=O)[O-])cccc2c1O,inactive,–
CCCCCCCCCCCCCCCC[N+](C)(C)CC,–,7.9 µM (active)
O=C(Nc1ccccc1SSc1ccccc1NC(=O)c1ccccc1)c1ccccc1,inactive,–
C=CC(=O)OCC(Br)CBr (stereo unspecified),–,5.81 µM (active)
CC(C)(c1cc(Br)c(OCCO)c(Br)c1)c1cc(Br)c(OCCO)c(Br)c1,–,6.03 µM (active)
O=c1c2ccccc2oc2ccccc12,inactive,–
c1ccc(-c2ccccn2)nc1,inactive,–
C#CC1(O)CC[C@H]2[C@@H]3CCC4=CCCC[C@@H]4[C@H]3CC[C@@]21C (stereo partly specified),–,25.4 µM (active)
CC1OC1C1CCC2(C)OC2C1 (stereo unspecified),inactive,–
O=Nc1ccc(O)cc1,inactive,–
O=C(Cl)c1cc(C(=O)Cl)cc(C(=O)Cl)c1,–,28.2 µM (active)
CC(C)C(=O)C(C)C,inactive,–
CCCCCCCCc1ccc(Nc2ccc(CCCCCCCC)cc2)cc1,inactive,–
CCCCC/C=C\C/C=C\CCCCCCCC(=O)OC,–,16.4 µM (active)
S=C(NC1CCCCC1)NC1CCCCC1,inactive,–
